High-throughput results deposited in PubChem BioAssay by National Center for Advancing Translational Sciences (NCATS).
HP1b chromo inh: inhibitors of HP1-beta chromodomain binding to methylated histone tails; P83916; AlphaScreen HP1-beta / biotin-H3K9me3 peptide binding; Potency, µM (highest dose often 114 µM), for inactives: top-dose activity change, negative = inhibition, actives largely listed as inhibitors; 390,000 compounds, 0.56% hits; also: potency is read from the fitted curve at half-maximal effect; nearly all actives have a fitted effect of over 70% in size
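HP1-beta protein (50 nM final) preincubated 30 min at room temperature with biotinylated H3(1-18)K9me3 peptide (50 nM) in PBS pH 7.4, 0.01% Tween-20, then compound added for 30 min. AlphaScreen streptavidin donor/nickel chelate acceptor beads (10 ug/mL final), 30 min dark, luminescence read.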
BAZ2B block: inhibitors of human BAZ2B bromodomain; Q9UIF8; AlphaScreen BAZ2B-H3K14Ac peptide displacement; Potency, µM (doses to about 114 µM), without a hit: at the top dose activity change, negative = inhibition, actives largely listed as inhibitors; 360,000 compounds, 4.4% hits; AID 504333; also: potency is read from the fitted curve at half-maximal effect; % is scaled to controls: 0 for no effect and ±100 for the full control effect; nearly all actives have a fitted effect of over 60% in size
Target sequence (Q9UIF8 whole entry, looked up): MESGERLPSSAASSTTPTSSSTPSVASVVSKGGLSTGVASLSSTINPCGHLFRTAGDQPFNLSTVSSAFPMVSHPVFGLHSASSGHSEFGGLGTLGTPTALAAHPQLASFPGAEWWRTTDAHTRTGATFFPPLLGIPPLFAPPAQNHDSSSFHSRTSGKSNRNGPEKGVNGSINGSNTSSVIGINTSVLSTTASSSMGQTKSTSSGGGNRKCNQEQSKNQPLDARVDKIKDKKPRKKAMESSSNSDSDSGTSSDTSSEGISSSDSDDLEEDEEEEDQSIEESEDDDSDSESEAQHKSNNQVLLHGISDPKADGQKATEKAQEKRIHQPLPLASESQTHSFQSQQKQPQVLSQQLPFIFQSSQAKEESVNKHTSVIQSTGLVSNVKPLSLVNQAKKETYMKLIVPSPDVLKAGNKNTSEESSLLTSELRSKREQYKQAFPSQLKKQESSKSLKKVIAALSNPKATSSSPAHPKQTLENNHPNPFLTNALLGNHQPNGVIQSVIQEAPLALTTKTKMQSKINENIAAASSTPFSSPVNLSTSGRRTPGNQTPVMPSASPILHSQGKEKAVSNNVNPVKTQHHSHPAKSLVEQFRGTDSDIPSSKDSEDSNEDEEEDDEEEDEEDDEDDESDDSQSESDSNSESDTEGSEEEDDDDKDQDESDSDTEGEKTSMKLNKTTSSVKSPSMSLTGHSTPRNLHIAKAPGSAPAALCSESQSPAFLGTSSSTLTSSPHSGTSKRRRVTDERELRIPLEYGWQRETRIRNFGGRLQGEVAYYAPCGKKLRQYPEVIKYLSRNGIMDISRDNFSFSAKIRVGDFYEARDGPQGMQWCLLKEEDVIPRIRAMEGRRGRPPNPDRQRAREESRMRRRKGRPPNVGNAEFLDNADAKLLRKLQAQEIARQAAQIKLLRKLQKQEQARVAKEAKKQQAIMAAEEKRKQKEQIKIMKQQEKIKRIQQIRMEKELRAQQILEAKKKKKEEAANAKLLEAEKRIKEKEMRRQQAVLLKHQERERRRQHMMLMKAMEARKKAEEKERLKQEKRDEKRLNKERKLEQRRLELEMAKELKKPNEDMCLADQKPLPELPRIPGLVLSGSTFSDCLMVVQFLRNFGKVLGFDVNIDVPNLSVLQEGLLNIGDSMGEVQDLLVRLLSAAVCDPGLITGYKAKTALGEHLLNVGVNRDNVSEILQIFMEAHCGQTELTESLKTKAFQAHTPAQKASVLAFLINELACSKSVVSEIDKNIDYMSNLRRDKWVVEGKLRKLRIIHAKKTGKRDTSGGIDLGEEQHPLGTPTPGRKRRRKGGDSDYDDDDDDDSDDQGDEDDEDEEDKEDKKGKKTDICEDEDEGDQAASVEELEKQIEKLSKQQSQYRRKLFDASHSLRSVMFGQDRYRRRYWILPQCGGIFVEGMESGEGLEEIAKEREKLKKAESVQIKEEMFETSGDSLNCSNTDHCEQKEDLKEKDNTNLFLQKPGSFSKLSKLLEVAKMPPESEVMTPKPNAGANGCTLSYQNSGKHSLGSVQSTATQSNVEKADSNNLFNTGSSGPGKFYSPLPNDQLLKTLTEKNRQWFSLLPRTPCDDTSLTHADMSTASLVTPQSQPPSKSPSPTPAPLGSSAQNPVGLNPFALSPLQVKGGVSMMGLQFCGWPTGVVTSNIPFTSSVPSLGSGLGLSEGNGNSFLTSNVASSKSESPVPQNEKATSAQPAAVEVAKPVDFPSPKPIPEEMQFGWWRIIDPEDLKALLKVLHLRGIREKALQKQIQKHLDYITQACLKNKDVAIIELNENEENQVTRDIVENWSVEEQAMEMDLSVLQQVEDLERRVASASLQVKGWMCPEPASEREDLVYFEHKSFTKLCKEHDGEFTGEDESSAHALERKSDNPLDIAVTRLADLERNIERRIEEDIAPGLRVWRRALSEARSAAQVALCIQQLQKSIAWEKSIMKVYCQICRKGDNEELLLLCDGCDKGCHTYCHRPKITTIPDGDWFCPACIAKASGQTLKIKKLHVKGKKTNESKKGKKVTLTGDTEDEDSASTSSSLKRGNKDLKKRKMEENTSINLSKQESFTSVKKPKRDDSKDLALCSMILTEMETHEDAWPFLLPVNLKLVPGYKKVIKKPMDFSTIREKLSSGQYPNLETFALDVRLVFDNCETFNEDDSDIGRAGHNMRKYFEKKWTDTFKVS
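Compounds, titrated to a top concentration of 110 uM, were incubated 30 min at room temperature with preformed BAZ2B/acetyl-K14 H3 peptide complex (50 nM each). Proximity signal was measured by AlphaScreen after 20 min with beads.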
G9a block: blocks human histone lysine methyltransferase G9a; Potency, µM (titrated, usually from 102 µM), inactives show top-dose activity, negative = inhibition, usual class: inhibitors; 350,000 compounds, 8.8% hits; AID 504332; G9a H3K9 monomethylation, AlphaScreen, 2 h; also: potency is read from the fitted curve at half-maximal effect; % is scaled to controls: 0 for no effect and ±100 for the full control effect; nearly all actives have a fitted effect of over 75% in size
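Signal arises when biotinylated H3K9 peptide, once monomethylated, bridges streptavidin donor and antibody-captured acceptor beads. Enzyme at 20 nM was preincubated 15 min with test compounds; peptide 500 nM and SAM 20 uM then reacted for 2 h.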
CtBP-E1A inh: inhibitors of CtBP/E1A interaction. AID 651724. 340,000 compounds, 0.49% hits. AlphaScreen GST-E1A/His-CtBP binding, 1536-well; stronger effect = lower value. activity change, % (test concentration not listed); in the data active = activity change below about -65%; inconclusive = mostly about -30% to -63%; also: % is scaled to controls: 0 for no effect and ±100 for the full control effect
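Homogeneous bead-based format: GST-tagged E1A captured on glutathione donor beads, His-tagged CtBP on nickel acceptor beads; compounds precede bead addition by 2 h at 37 °C.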
Six1-Eya2 inh: blocks human Six1 binding to Eya2 | Q15475+O00167 | AlphaScreen GST-Six1/His-Eya2 binding, biochemical; stronger effect = lower value | activity change, % (concentration not given with the values) | 360,000 compounds, 0.56% hits | AID 651725; in the data active = activity change below about -65%; inconclusive = mostly about -30% to -63%; also: % is scaled to controls: 0 for no effect and ±100 for the full control effect
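Compounds are tested against tagged Six1 and Eya2 proteins bridged by glutathione donor and nickel acceptor beads; after a one-hour incubation at 37 °C without light, AlphaScreen emission is recorded.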
JMJD2A Tudor inh: JMJD2A Tudor domain (human) inhibition; O75164; AlphaScreen JMJD2A-Tudor / H3K4me3 peptide binding; Potency, µM (titrated, usually from 114 µM), inactives show at the top dose activity change, negative = inhibition, usual class: inhibitors; 390,000 compounds, 4.4% hits; also: potency is read from the fitted curve at half-maximal effect; % is scaled to controls: 0 for no effect and ±100 for the full control effect; nearly all actives have a fitted effect of over 50% in size
Active calls of the source: *; ? = inconclusive; · = not tested or not shown; [ ] = another dose, or the depositor's remark. This is a sample that favours compounds with a hit; in the whole collection about 10% have one here. Unless noted, calls follow the shape of the dose curve; as a rule, active = well fitted inhibition curve with a large enough effect; inconclusive = small, poorly fitted or top-dose-only effect; inactive = no such curve, though single readings can be large or run the other way.

SMILES	HP1b chromo inh	BAZ2B block	G9a block	CtBP-E1A inh	Six1-Eya2 inh	JMJD2A Tudor inh
COc1ccc(OCC#CCNC(C)(C)C)cc1	?	56.2µM*	7.94µM*	7.5	1.4	39.8µM*
CCn1c(SCC(=O)Nc2cc(C(C)(C)C)nn2-c2ccccc2)nnc1-c1cccs1	27.1%	-29.4%	8.7%[59 µM]	-7.3	-2.3	-12.8%
COc1ccc(-n2nc3c(N4CCCC(C(=O)NCCc5ccccc5C)C4)nnc(C)c3c2C)cc1 (centres undefined)	33.5%	-18.7%	?	·	·	-11.0%
C#CC(=O)CCC1CCCN1C(=O)OC(C)(C)C (centres undefined)	36.3%	·	·	5.4	3.9	-16.8%
Cc1cccc(-c2c3c(=O)n(C)c(=O)n(C)c3cn2CC2CCCO2)c1 (centres undefined)	33.9%	-13.4%	39.8µM*	3.3	3.9	-10.4%
COc1ccc(/C=C(\NC(=O)c2ccc(C)cc2)C(=O)NCCCn2ccnc2)cc1	23.4%	50.1µM*	5.1%	-4.6	-4.5	-17.9%
CCN(CC(=O)NCc1cccs1)C(=O)c1cccc(S(=O)(=O)N2CC(C)OC(C)C2)c1 (centres undefined)	22.5%	·	·	-16.4	-9.9	-8.4%
Cc1cccc(NC(=O)c2ccc(S(=O)(=O)N3CCCCC3C)cc2)n1 (centres undefined)	16.9%	·	·	-0.4	-0.5	-3.7%
O=C(NC1CCN(Cc2ccccc2)CC1)c1ccc(Cn2c(=S)[nH]c3ccc(N4CCOCC4)cc3c2=O)cc1	14.3%	?	2.5%[59 µM]	0.8	-11.0	-23.3%
O=C(NCc1ccccc1Cl)c1ccc(CSc2nc3ccncc3[nH]2)cc1	14.2%	-20.5%	-37.5%	?	-6.2	-26.8%
CCN(c1ccc(NC(=O)COC(=O)c2ccc(C)c(S(=O)(=O)N3CCOCC3)c2)cc1)C(C)C	?	?	4.47µM*	-27.6	-27.8	22.4µM*
O=S(=O)(Nc1ccc2nc(N3CCOCC3)sc2c1)c1ccc(Cl)cc1	32.5%	-0.5%	10µM*	·	-7.1	-20.6%
Cc1c(C(=O)NCc2cccc(Cl)c2)sc2nc3n(c(=O)c12)CCC3	31.0%	-29.6%	-28.9%[59 µM]	·	·	-18.1%
NC(=NCc1ccc(Cl)c(Cl)c1)NC(=O)c1nc(Cl)c(N)nc1N	·	·	5.1%[12.7 µM]	·	·	·
CC(=O)c1cccc([N+](=O)[O-])c1	22.0%	1.2%	-2.5%[0.501 µM]	-0.1	-1.8	-7.6%
COc1cccc(C2c3c(ncn(-c4ccccc4Br)c3=N)Oc3ccc4ccccc4c32)c1 (centres undefined)	·	·	·	·	·	50.1µM*
COc1ccc(-c2ccc(CCC(=O)O)n2CC(=O)Nc2cccc(C(F)(F)F)c2)cc1	1.8%	?	-50.9%[59 µM]	·	·	-30.6%
Cc1cc(N2CCCCC2)nc2ccc(NC(=O)c3ccc(Br)o3)cc12	?	?	50.1µM*	-17.6	-26.7	?
O=C(COCc1cc(-c2ccc3c(c2)OCO3)on1)N1CCN(c2cccc(C(F)(F)F)c2)CC1	40.6%	?	6.4%	-10.7	-2.0	-28.4%
Cc1ccsc1-c1n[nH]c(=S)n1CC(C)C	-7.9%	-28.7%	?	5.0	9.1	8.91µM*
CC(C)c1cccc(OCCCCN(C)C)c1	?	?	3.98µM*	2.6	4.4	?
COCCn1c(C)cc(/C=C2/NC(=O)N(Cc3ccc(C)cc3)C2=O)c1C	-12.1%	-27.6%	15.8µM*	-10.1	-17.7	-33.3%
Cc1cccc(-c2n[nH]c(=S)n2/N=C/C=C/c2ccco2)c1	?	?	1.58µM*	·	2.7	20µM*
Cc1ccc(NC(=S)NNC(=O)c2ccc(N3CCOCC3)c([N+](=O)[O-])c2)cc1Cl	?	?	22.4µM*	-14.5	-17.6	25.1µM*
Cc1ccc(-c2nc3c4ccccc4ccn3c2CN2CCCCC2)cc1	1.7%	50.1µM*	?	-10.9	-5.1	?
SMILES	HP1b chromo inh	BAZ2B block	G9a block	CtBP-E1A inh	Six1-Eya2 inh	JMJD2A Tudor inh
C=CCn1cc(C(C)=O)c(=O)[nH]c1=O	62.9%	-2.2%	14.0%	-10.7	24.7	-1.4%
Cc1nnc2ccc(-c3cccc(NC(=O)c4ccc(Cl)nc4)c3)nn12	3.8%	4.2%	-35.7%	-28.5	0.0	-14.0%
CC(=O)c1cc2c(s1)c1cnn(Cc3ccccc3F)c(=O)c1n2C	·	·	·	·	·	-15.0%
COc1ccc(NC(=O)CCNS(=O)(=O)c2cccc3nsnc23)cc1Cl	-3.4%	-1.4%	-0.6%[59 µM]	·	·	-18.8%
COc1ccc(OC)c(CCNC(=O)CCCn2c(=O)c3cccn3c3ccccc32)c1	18.2%	-7.9%	-1.9%[59 µM]	·	·	-7.2%
Cn1c(=O)c(-c2cc(=O)[nH][nH]2)c(O)c2ccccc21	7.5%	56.2µM*	-28.5%	-9.0	-17.6	35.5µM*
CCN(CC)c1ccc(NC(=O)C2CCCN(S(=O)(=O)c3cnc[nH]3)C2)c(C)c1 (centres undefined)	-5.0%	-5.2%	35.5µM*	-27.5	-2.4	?
Cc1cccc(OCC(=O)Nc2ccc3oc(=O)ccc3c2)c1C	30.2%	-11.5%	50.1µM*	5.5	-2.2	-1.4%
CCC1CCCCN1C(=S)NC(=O)c1cc(S(=O)(=O)N2CCOCC2)ccc1C (centres undefined)	32.2%	-26.0%	44.7µM*	1.0	-1.8	-2.0%
Cc1ccc(N(CC(=O)NCc2ccc(F)cc2)C(=O)CCC(=O)Nc2ccccn2)cc1C	9.8%	3.1%	14.8%[59 µM]	-4.8	0.2	79.4µM*
Cc1ccccc1N=C1NC(=O)/C(=C/c2cccn2-c2cccc(C(=O)O)c2)S1	?	39.8µM*	28.2µM*	4.9	-15.8	50.1µM*
COc1ccc(C(=O)Nc2nc3ccc(OC)cc3s2)cc1	13.9%	-16.9%	?	-72.3*	?	-17.7%
COc1ccc(NC(=S)Nc2ccc(OC)cc2OC)c(OC)c1	-9.5%	-12.6%	3.98µM*	-2.8	-4.7	-5.5%
COc1ccccc1C(=O)Nc1ccc(C(=O)OCc2cc(=O)n3c4c(sc3n2)CCCC4)cc1	32.8%	?	-1.3%[59 µM]	·	·	?
